Tg IFNy HTS: T. gondii growth inhibition with IFN-gamma, primary screen, cell-based | Toxoplasma gondii growth in IFN-gamma-treated host cells; stronger effect = lower value | activity change, negative = inhibition, % (no concentration beside the values) | hit rate 3.8% among 69,000 | AID 1259416, 2018; in the data active means activity change below about -70%, passing the limit was not always enough;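 further: host cells are HeLa cells infected with Toxoplasma gondii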
Numbers without * were called inactive; ! = a repeat was not active. The sample as a whole holds a higher share of hits than the screen did.

For Cc1ccc(S(=O)(=O)Nc2ccc3c(c2)C(=O)N([C@@H](C)CO)C[C@@H](C)[C@H](CN(C)S(=O)(=O)c2cccs2)OCCCC[C@H](C)O3)cc1 the results were Tg IFNy HTS -58.6.
Cc1cc(C)n(CCC(=O)NC(Cn2cccn2)c2ccccc2)c(=O)n1 (stereo not drawn) was read as Tg IFNy HTS 206.7.
For CC(C)N(C)C(=O)C1=NOC2(CCN(C(=O)c3ccccn3)C2)C1 (stereo not drawn) the results were Tg IFNy HTS -0.2.
Cc1oc(-c2ccc(C(=O)Nc3ccc(F)cc3F)cc2)nc1CN1CCN(c2ccccc2)CC1 was read as Tg IFNy HTS 214.8.
Screening C[C@H](O)Cn1cnc(-c2ccccc2)c1-c1ccc(Cn2cccn2)cc1 returned Tg IFNy HTS 1.9.
Screening CCCn1nc(C)c(CN(CCN(C)C)Cc2ccccn2)c1C returned Tg IFNy HTS -32.1.
For CCN1CCN(C(=O)C(CC(C)C)NS(=O)(=O)c2ccc3[nH]c(=O)ccc3c2)CC1 (stereo not drawn) the results were Tg IFNy HTS 48.1.
For COC(=O)c1ccccc1S(=O)(=O)N1CCCC1c1ccccn1 (stereo not drawn) the results were Tg IFNy HTS -1.0.
`CCOCCN1Cc2ncn(C)c2C(COCc2csc(C)n2)C1` (stereo not drawn) gave Tg IFNy HTS -4.5.
COc1nc2ccccc2cc1-c1cc(C(N)=O)ccn1 was read as Tg IFNy HTS 7.3.
COc1ccc(Cl)cc1NC(=O)Nc1ccc(-c2nc(-c3ccccc3)co2)cc1 was read as Tg IFNy HTS 1.1.
For COc1ccc(Cc2nn3c(C(=O)c4cccs4)nn(-c4ccccc4)c3nc2=O)cc1 the results were Tg IFNy HTS -94.4*.
For O=c1[nH]c(-c2ccccc2)nnc1/C=C/c1ccccc1 the results were Tg IFNy HTS -84.5*.
`COc1ccc(-c2nc(CCNC(=O)c3ccc(OC)cc3OC)cs2)cc1` gave Tg IFNy HTS 42.2.
For CCN(CC)C(=O)Sc1nc2cc(Cl)ccc2s1 the results were Tg IFNy HTS -50.6.
Screening CC(C)N1CCNC(=O)C1CC(=O)N(C)Cc1nc2ccccc2[nH]1 (stereo not drawn) returned Tg IFNy HTS -1.1.
`CCc1cc(CNC(=O)C2CCN(c3ccc(C(F)(F)F)cn3)CC2)on1` gave Tg IFNy HTS -0.8.
For COc1ccc(-c2nc(Nc3ccc(CN4CCC(C)CC4)cc3)c3ccccc3n2)cc1 the results were Tg IFNy HTS -41.0.
CCOc1ccccc1C(=O)NCCc1csc(-c2cccc(F)c2)n1 was read as Tg IFNy HTS -90.8*.
Cc1ccc(C(NC(=O)c2cc(CN3CCOCC3)c(C)o2)c2ccncc2)cc1C (stereo not drawn) was read as Tg IFNy HTS -2.7.
O=C(c1ccco1)N1CCN(C(=O)c2cc3cccnc3n(Cc3ccc(F)cc3)c2=O)CC1 was read as Tg IFNy HTS -15.5.
For O=C1CCCN1[C@@H]1CN(Cc2nccs2)C[C@H]2CCCO[C@H]21 the results were Tg IFNy HTS 189.0.
`CC1CCN(c2ncnc3c2cnn3CC(=O)Nc2cccc(C(F)(F)F)c2)CC1` gave Tg IFNy HTS -72.5*.
For COc1ccc(Cl)cc1C(=O)Nc1ccc(-c2nc(Cn3cc(C)cn3)c(C)o2)cc1 the results were Tg IFNy HTS 29.3.
For COc1cc(NC(=O)c2nc(-c3cccc(F)c3)n3c2CCCCC3)cc(OC)c1OC the results were Tg IFNy HTS -105.5*.
Screening Cc1ncsc1C(=O)NC(Cc1cc(=O)[nH]c(-c2ccccn2)n1)c1ccc(F)cc1 (stereo not drawn) returned Tg IFNy HTS -14.7.
`Cc1ccc(C)c(N2CCN(C(=O)c3ccc(-n4nc(C(F)(F)F)c5c4CCCC5)cc3)CC2)c1` gave Tg IFNy HTS 0.8.
CN(C)Cc1cnc2n1CCN(c1ncc(F)cn1)CC2 was read as Tg IFNy HTS -47.2.
`CN(C)CCNC(=O)C1CC2(CO1)CN(Cc1ccccc1)c1ccccc12` (stereo not drawn) gave Tg IFNy HTS -18.2.
O=S(=O)(c1ccc(F)c(Cl)c1)N1CCc2nc(-c3ccccc3)sc2C1 was read as Tg IFNy HTS 16.3.
Screening N#CCNC(=O)c1ccc(-c2ccnc(Nc3ccc(N4CCOCC4)cc3)n2)cc1 returned Tg IFNy HTS -80.4*.
For Cc1ccc(F)c(S(=O)(=O)N2CCCCC2c2nc(C)c3c(n2)N(C)C(=O)CC3)c1 (stereo not drawn) the results were Tg IFNy HTS 6.9.
For CCCCOc1ccc(C(=O)NCCc2sc(-c3cccc(F)c3)nc2C)cc1 the results were Tg IFNy HTS -94.4*.
CCn1c(-c2cc(NC(=O)c3cnccn3)n[nH]2)cc2ccc(OC)cc21 was read as Tg IFNy HTS -102.7*.
Screening CNCCC=C1c2ccccc2C=Cc2ccccc21 returned Tg IFNy HTS 15.6.
Screening CCOC(=O)N1CCN(C(=O)c2nc(-c3ccc(C)cc3)n3c2CCCCC3)CC1 returned Tg IFNy HTS 28.7.
Screening COC(=O)C1(Cc2ccccc2F)NC(=O)CC2CCC1N2Cc1ccccc1 (stereo not drawn) returned Tg IFNy HTS -77.3*.
COc1cccc(-c2nc3c(s2)CN(C(=O)Nc2ccc(OC)cc2OC)CC3)c1 was read as Tg IFNy HTS 35.1.
For CC1=C(C(=O)NCCCN2CCCC2)C2(CCN(S(=O)(=O)c3cccs3)CC2)OC1=O the results were Tg IFNy HTS 6.1.
For O=C(c1ccccn1)C1CCCN(C(=O)c2c(O)cccc2O)C1 (stereo not drawn) the results were Tg IFNy HTS 6.7.
For CCn1ccnc1CN1CCCCC1c1cc(C(=O)NC2CCCC2)n[nH]1 (stereo not drawn) the results were Tg IFNy HTS -11.6.
`Cc1cccc(NC(=O)CCSc2nnc(-c3ccoc3C)o2)c1` gave Tg IFNy HTS -46.3.
`COc1ccc(-c2nc3c(s2)CN(S(=O)(=O)c2ccc(NC(C)=O)cc2)CC3)cc1` gave Tg IFNy HTS -25.9.
`O=C(CSc1nc2ccccc2o1)c1ccc2c(c1)Cc1ccccc1-2` gave Tg IFNy HTS 6.7.
`Cc1cc(C)cc(NC(=O)N2CCN(Cc3nc(-c4ccccc4C)oc3C)CC2)c1` gave Tg IFNy HTS -2.0.
For O=C1CCCN1CC1CCN(C(=O)c2ccc(N3CC=CCC3)nc2)CC1 the results were Tg IFNy HTS 1.2.
For CCCCOc1ccc(C(=O)NCCc2csc(-c3ccc(Cl)cc3)n2)cc1 the results were Tg IFNy HTS -48.7.
`Cc1ccc(-c2csc(NC(=O)c3ccccc3)n2)c(C)c1` gave Tg IFNy HTS 49.3.
CCOC(=O)c1nc(C)nc(Sc2ccc(Cl)cc2)c1C was read as Tg IFNy HTS 10.7.
For COc1ccc(NC(=O)Nc2ccc(-c3nc(-c4ccccc4)co3)cc2)cc1 the results were Tg IFNy HTS -23.4.
CC1=C(C(=O)OCCN(Cc2ccccc2)c2ccccc2)C(c2cccc([N+](=O)[O-])c2)C(P2(=O)OCC(C)(C)CO2)=C(C)N1 (stereo not drawn) was read as Tg IFNy HTS -13.0.
For CCc1ccc(S(=O)(=O)N2CCc3nc(-c4ccc(OC)c(OC)c4)sc3C2)cc1 the results were Tg IFNy HTS 21.4.
Screening CCOc1nc(NC)nc(N(C#N)CN2C(=O)c3ccccc3C2=O)n1 returned Tg IFNy HTS 64.4.
Cc1ccc(C(=O)N2CC[C@@H]3O[C@@H](c4nc(C)no4)C[C@H]3C2)cn1 was read as Tg IFNy HTS -4.6.

Screening data: PubChem, Broad Institute
